Experimental data as given in ChEMBL document CHEMBL4513148, “CO-ADD screening of Stellenbosch University (South Africa) compounds”.
Among all 23,000 compounds or so, about 30 (0.1%) showed an effect of 50% or more. Shown is part of a subset that was picked to be rich in strong results. Measured potencies and affinities stand elsewhere.

System: Pseudomonas aeruginosa
Conditions: Concentration 32 ug.mL-1; ASSAY_TEST Inhibition of Bacterial Growth; detection method Absorption (OD600); MEDIA CAMHB; plate type 384well; NBS; CORNING #3640; time 18 hr

Compared with `CC(CC(=O)NCCc1ccccc1)NC(=O)[C@H](O)C(C)(C)CO` (stereo partly specified), `CC(C)(CO)[C@@H](O)C(=O)N/C=C/C(=O)NCCc1ccccc1` is lower in Inhibition: 72.5% for the first, 39.92% for the second.

Going from `CC(C)(CN)C(O)C(=O)NCCC(=O)NCCc1ccccc1` (stereo unspecified) to `CC(C)(C)C(O)C(=O)NCCC(=O)NCCc1ccccc1` (stereo unspecified), the Inhibition falls from 51.6% to 40.95%.

Compared with `CC(C)(COP(=O)(O)O)[C@@H](O)C(=O)NCCC(=O)NCCc1ccccc1`, `CC(C)(CO)[C@@H](O)C(=O)NCCC(=S)NCCc1ccccc1` is higher in Inhibition: 35.19% for the first, 38.53% for the second.
